From PMC12136788
Over roughly 5,800 sequences, “enrichment r” has its median near 0.68; the highest 2% begin near 11. Many of the other results were omitted from the sample, so the highest values are more common in it than they were.

T1: UNK ZnF1-6 (called full-length) (human, UniProt Q9C0B0 30-357)
T1 sequence: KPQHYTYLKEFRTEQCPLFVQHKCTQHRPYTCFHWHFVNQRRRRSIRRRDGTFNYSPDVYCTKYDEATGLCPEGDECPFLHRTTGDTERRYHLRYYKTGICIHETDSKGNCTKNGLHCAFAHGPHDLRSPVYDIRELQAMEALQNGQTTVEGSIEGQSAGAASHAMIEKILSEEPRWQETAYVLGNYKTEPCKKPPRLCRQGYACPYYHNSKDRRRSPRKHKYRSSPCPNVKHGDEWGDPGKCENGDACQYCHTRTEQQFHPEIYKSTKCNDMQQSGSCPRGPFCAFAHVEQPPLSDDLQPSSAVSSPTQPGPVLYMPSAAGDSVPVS

B1: chr4:113382420:113382521:+|3pUTR|ENSG00000145362|msi1|FALSE|bound_elsewhere (ssRNA)
RNA: GGGAGUUCUACAGUCCGACGAUCUCUUCAGGUCUUUAGAUCUUGGACAAGUUGGCAGGGUAUUUUAAAAGCUAUAACUACUGUAGUUUUCCAGUUUUCAUUGCUGCUUUAGCAAACCACGCUGUCUUACAGUGGUACUUUCUUCAACAGAGGAUUGAGCAUCA
B2: chr2:171482635:171482736:+|3pUTR|ENSG00000115827|unk|FALSE|unique (ssRNA)
RNA: GGGAGUUCUACAGUCCGACGAUCCAAGAGUGUUUCAGAAUAGGAUGUCUUAAGACUUCAGUCAUGUCAGAGAUUUUUUUUUUUAGGUGAUUAUUGAGUUUCUCCUUCUCCUUUAAGUCAUCACCUUCCUUUUAUGAAAUGAUACAACAGAGGAUUGAGCAUCA
B3: chr9:104535772:104536723:-|CDS|ENSG00000204246|control|control|control (ssRNA)
RNA: GGGAGUUCUACAGUCCGACGAUCGACAAGCUCAUUUCUCUGUUUUAUGGGGUAGUGACACCCAUGCUGAAUCCUAUACUCUAUAGCUUGAGAAAUAAGGAUGUAAAAGCUGCUGUAAAAUAUUUGCUGAACAAAAAACCAAUUCAACAGAGGAUUGAGCAUCA
B4: chr8:23842113:23842214:-|3pUTR|ENSG00000159167|msi1|FALSE|unique (ssRNA)
RNA: GGGAGUUCUACAGUCCGACGAUCACUUUAGACAUUUUUGUGCCAUUAUAUUUGCAUUAUGUAUUUAUAAUUUAAAUGAUAUUUAGGUUUUUGGCUGAGUACUGGAAUAAACAGUGAGCAUAUCUGGUAUAUGUCAUUAUUUAUCAACAGAGGAUUGAGCAUCA
B5: ENSG00000112936:stop:overlap|stop_codon|ENSG00000112936|stop_codon|NA|stop_codon (ssRNA)
RNA: GGGAGUUCUACAGUCCGACGAUCGAUGCAGAGGGCAGAGCAUCUCUGUCACCAGCAUAAGGCCUUGUGCUGCGGAAACCCAGUAGGCUCCUGGAGGCCCUGGUCAGCUUGCUUGGAAUCCAGCAGGCAGCUGGGGCUGAGUGACAACAGAGGAUUGAGCAUCA
B6: ENSG00000170312:stop:overlap|stop_codon|ENSG00000170312|stop_codon|NA|stop_codon (ssRNA)
RNA: GGGAGUUCUACAGUCCGACGAUCGCAAAAUGGCACUGAAUCAUCCAUAUUUUAAUGAUUUGGACAAUCAGAUUAAGAAGAUGUAGCUUUCUGACAAAAAGUUUCCAUAUGUUAUAUCAACAGAUAGUUGUGUUUUUAUUGUUACAACAGAGGAUUGAGCAUCA
B7: chr2:69942770:69942871:+|3pUTR|ENSG00000059728|unk|FALSE|unique (ssRNA)
RNA: GGGAGUUCUACAGUCCGACGAUCUGUUUCCAGAUGUUUCUUUAUGUAAAUAUGACGCCAAUGUAAAUCCUGUGUCAAGAUCAUAGAGAAUGGUGCUUUUUACUACAGUUAGCACAUGCAUUUUUAGAAACUACUACAUGUUUUCAACAGAGGAUUGAGCAUCA
B8: ENSG00000114439:stop:overlap|stop_codon|ENSG00000114439|stop_codon|NA|stop_codon (ssRNA)
RNA: GGGAGUUCUACAGUCCGACGAUCUUCAUUGUAAAACAUUGUGCUUUACCUACUACCCUAGCCUUGUCUUUACCGAGGGAUGCUAGUGAGUCCAAGUGGUGGAAAAUAUAGACUGCAAACAAGUGCUUGUUGCCCCACACGGCCCAACAGAGGAUUGAGCAUCA
B9: ENSG00000117906:stop:overlap|stop_codon|ENSG00000117906|stop_codon|NA|stop_codon (ssRNA)
RNA: GGGAGUUCUACAGUCCGACGAUCAGUCCUUUAGGAAGCAUCAAUGUGGAGGUUUGGGGCUCCAUCCUCAGAGCCAGUCUGCUUAGCUUCACAUUUAGCUCCAGCACUUCACGGUUGUGUAACUUUGGCUUCACUUAAAGGACACAACAGAGGAUUGAGCAUCA
B10: chr12:104348774:104348848:+|3pUTR|ENSG00000198431|msi1_unk|total|mutant (ssRNA)
RNA: GGGAGUUCUACAGUCCGACGAUCCGUUGUCAAGUUUUCCCGGGUUGAAUUUUUUUCUUUUUUCUCCAUGGUGUUAAUGAUAUCCGAGAUGAAAAACGUCCGCAGUUGAUUUUUGUCCAAAAGCAAGUCAUGGCCCGAGUAUCCCAACAGAGGAUUGAGCAUCA
B11: chr10:62094764:62094865:+|3pUTR|ENSG00000150347|msi1|FALSE|unique (ssRNA)
RNA: GGGAGUUCUACAGUCCGACGAUCGAUGAACUCCCCAACCCACUGUGCCCCUCCCGCAACACUACCAGUAGACUUUAGAACCAUAGUUAACUAAGUCUUUUACCUCUGAGAUACUUAAUUCUGGGAAAAUUGGUGACAAUUUUCCAACAGAGGAUUGAGCAUCA
B12: chr1:42278343:42278454:-|CDS|ENSG00000198815|unk|FALSE|bound_elsewhere (ssRNA)
RNA: GGGAGUUCUACAGUCCGACGAUCAAAAAGAAAAUGACUUUAAGUGAAAUUUAUCAGUGGAUUUGUGAUAACUUCCCAUAUUAUAGAGAGGCUGGCAGUGGUUGGAAGGUAAGGAUUUUAUUUAAAUUAUUACUUUUAUGAAGUCAACAGAGGAUUGAGCAUCA
B13: chr16:21983864:21984660:-|three_prime_utr|ENSG00000155714|control|control|control (ssRNA)
RNA: GGGAGUUCUACAGUCCGACGAUCAAAGAAAAUUGAGCUGGCAAAAGAUGAAUCUUUCACAAGCAGUGAUGAUAAUGAAAAUGUAGAUUUAGAUAAAAGACUUCAAUAUUAUAGAUAUCCGUGGUCAACUGUGCAUCACCCUGCCAACAGAGGAUUGAGCAUCA
B14: chr4:65323451:65323552:-|3pUTR|ENSG00000145242|msi1|FALSE|unique (ssRNA)
RNA: GGGAGUUCUACAGUCCGACGAUCAUCAAGAAAAAGUACAAUACAGGGUGUAUAUUUAUUUUUUGUGUUAUAAAGUUUACUUUUAGUUGCUCUUCUAGAGAUUAUUAGGUAAUAAAUGUGUAUAUACUGUAUAAUUUGCAAUAUCAACAGAGGAUUGAGCAUCA
B15: chr3:98797553:98797658:-|3pUTR|ENSG00000057019|msi1|FALSE|unique (ssRNA)
RNA: GGGAGUUCUACAGUCCGACGAUCAUUUCAUUCAUUGAAGAAUCAAUACAUAUUUUGUUUCAAAAUGUUUGAAACAAAAGACAUAGAUGGUAGACUUUUAUUAAAACAUAUAUGGAUGUGGAAAGCACAUAUAUUAAUGCAGUCCAACAGAGGAUUGAGCAUCA
B16: chr18:68676332:68676434:-|3pUTR|ENSG00000166479|msi1_unk|FALSE|overlapping (ssRNA)
RNA: GGGAGUUCUACAGUCCGACGAUCAUCAAGAUUAUGAGGUUAAAAAUAAUGUGGUUUUAUAUAGCAUAGUGGUUUUAUUUUGUUAGUUAUUUUUAAAGGAGAAGAAAUGUUACUUUUUAACUUUAUACUCAGUUGCAUUAUCAUCAACAGAGGAUUGAGCAUCA
B17: chr22:49888080:49888186:+|3pUTR|ENSG00000100426|unk|FALSE|unique (ssRNA)
RNA: GGGAGUUCUACAGUCCGACGAUCUGGCUUAUUAACAGGGAAGAAGCUUGUUAUAUUCCAGUUGUAAGAAUAGCCUUAGUGUUUAGAUUUUUUUAUGAUAGGGAAGAUGCGGCCAUCACUGGGAUAUUUUCAAAUCCCAAGGACCAACAGAGGAUUGAGCAUCA
B18: chr12:95514132:95514176:+|3pUTR|ENSG00000111142|msi1_unk|FALSE|overlapping (ssRNA)
RNA: GGGAGUUCUACAGUCCGACGAUCCUUUUAAAUGCUAACUGUUUUUCCCCUUCCUGUCUAGGAAAAUGCUAUAAAGCUCAAAUUAGUUAGGAAUGACUUAUACGUUUUGUUUUGAAUACCUAAGAGAUACUUUUUGGAUAUUUACAACAGAGGAUUGAGCAUCA
B19: chr18:55223968:55224079:-|3pUTR|ENSG00000196628|unk|FALSE|unique (ssRNA)
RNA: GGGAGUUCUACAGUCCGACGAUCUAUAAAGCUUUGUUUGUCUAGUGCUCUUUUGCUAUAAAAUAGACUGUAGUACACCCUAGUAGGAAAAAAAAAAAACUAAAUUUAAAAAUAAAAAAUAUAUUUGGCUUAUUUUUCGCAGGACAACAGAGGAUUGAGCAUCA
B20: chrX:115010634:115010735:-|CDS|ENSG00000123496|msi1|FALSE|unique (ssRNA)
RNA: GGGAGUUCUACAGUCCGACGAUCUGGAUCAUCAGAGAACAAGCCUAUCAGAUCCAGUUAUUUCACUUUUCAGCUUCAAAAUAUAGGUGAUGUAAACCAACAAACAACUUCAAAUUCAUUGUUUCUAGUUUAGGCCAUUUACAACAACAGAGGAUUGAGCAUCA
B21: chr2:99394746:99394872:+|CDS|ENSG00000158417|unk|FALSE|unique (ssRNA)
RNA: GGGAGUUCUACAGUCCGACGAUCGAUGUGAGAAUUGAACGAGAUGCACAAGAAAUGGCUGAUAGUUUAGGAGUUAGAAUUUUUAGUGCAGAAAUUAUUUAUCAUUUAUUUGAUGCCUUUACAAAAUAUAGACAAGACUACAAGCAACAGAGGAUUGAGCAUCA
B22: chr18:54155150:54155251:-|3pUTR|ENSG00000134046|unk|FALSE|unique (ssRNA)
RNA: GGGAGUUCUACAGUCCGACGAUCUUUCCACUGGCUUUUGCCUGUAAGAAAAAAAAUGUACCCGAGCACAUAGAGCUUUUUAAUAGCACUAACCAAUGCCUUUUUAGAUGUAUUUUUGAUGUAUAUAUCUAUUAUUCAAAAAAUCAACAGAGGAUUGAGCAUCA
B23: chr15:100649042:100649144:+|3pUTR|ENSG00000183475|unk|FALSE|unique (ssRNA)
RNA: GGGAGUUCUACAGUCCGACGAUCUACCUCUGCUUUUCUUUUGCUGUGCUCUUGUUUUUAACUUAUUUUUUUUUUAACAACUGUAGUACACUACCCUGAGACACUGCAUCUCGAUUUCUAUCUCUAGUUAGAGUUGUACUUUUACAACAGAGGAUUGAGCAUCA

These binders were tested against T1, UNK ZnF1-6 (called full-length) (assay: nsRBNS (natural sequence RNA bind-n-seq); RBNS binding buffer (assumed for nsRBNS): 25 mM Tris pH 7.5, 150 mM KCl, 3 mM MgCl2, 0.01% Triton X-100, 500 ug/ml BSA, 20 U/ml SUPERase-In, 4 C; UNK is unkempt and MSI1 is Musashi-1; names of the RNAs are library labels; protein concentration not given here; high values mean tight binding).

With B1 as the binder, how does the binding signal read?
Its binding signal is 0.392 enrichment R.

B2 was tested. Which binding signal did it give?
Its binding signal is 1.03 enrichment R.

B3 was tested. Which binding signal did it give?
Its binding signal is 0.451 enrichment R.

Which binding signal does the source give for B4 here?
Its binding signal is 3.25 enrichment R.

For B5, which binding signal is on record?
Its binding signal is 0.329 enrichment R.

With B6 as the binder, how does the binding signal read?
The binding signal was 0.706 enrichment R.

B7 was tested. Which binding signal did it give?
The binding signal was 0.538 enrichment R.

For B8, which binding signal is on record?
Its binding signal is 0.604 enrichment R.

For B9, which binding signal is on record?
Its binding signal is 0.657 enrichment R.

B10 was tested. Which binding signal did it give?
The binding signal was 0.359 enrichment R.

Which binding signal does the source give for B11 here?
Its binding signal is 3.7 enrichment R.

How did the binding signal turn out when B12 was run?
Its binding signal is 3.38 enrichment R.

B13 was tested. Which binding signal did it give?
The binding signal was 2.22 enrichment R.

How did the binding signal turn out when B14 was run?
The binding signal was 3.94 enrichment R.

How did the binding signal turn out when B15 was run?
The binding signal was 1.11 enrichment R.

Which binding signal does the source give for B16 here?
Its binding signal is 48.4 enrichment R.

For B17, which binding signal is on record?
The binding signal was 11.3 enrichment R.

With B18 as the binder, how does the binding signal read?
Its binding signal is 2.63 enrichment R.

B19 was tested. Which binding signal did it give?
The binding signal was 39.5 enrichment R.

Which binding signal does the source give for B20 here?
Its binding signal is 0.759 enrichment R.

B21 was tested. Which binding signal did it give?
Its binding signal is 15.9 enrichment R.

For B22, which binding signal is on record?
Its binding signal is 5.14 enrichment R.

With B23 as the binder, how does the binding signal read?
The binding signal was 5.29 enrichment R.
